Laboratory results as given in PubChem BioAssay.
Calls of active or inactive are those of the source.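 The calls were made as follows: active = inhibition at or above 50% relative to wild type and mutant plate controls; inactive = inhibition below 50%.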

experiment: inhibitors of Chlamydomonas gravitaxis, primary screen, whole organism, Chlamydomonas reinhardtii, WT vs cilia-less mutant, absorbance, 96-well (AID 463189); conditions: OD600 absorbance, 2 days, at 10 µM, stronger effect = higher value;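 also: 0% = wild type cc124 cells in DMSO and 100% = ciliumless bld1 mutant cells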

SMILES	inhibition
NCCCNCCSP(=O)(O)O	1.58% (inactive)
Cc1cc(O)c2c(c1)C(=O)c1cc(O)cc(O)c1C2=O	-10.7% (inactive)
C=C(C)C1CC=C(C(=O)O)CC1 (stereo unspecified)	1.75% (inactive)
CN/C(=C\[N+](=O)[O-])NCCSCc1ccc(CN(C)C)o1	1.86% (inactive)
CC(COc1ccc(/C=C/c2ccccc2)cc1)[N+](C)(C)C (stereo unspecified)	52% (active)
S=C(S)N1CCCC1	21.2% (inactive)
NCCCCCC(=O)O	3.27% (inactive)
Cc1nc(N=Nc2ccc(C(=O)O)cc2)c(COP(=O)(O)O)c(C=O)c1O	8.14% (inactive)
CC1(NCC(O)COc2cccc3[nH]ccc23)CCC(C(C)(C)NC(=O)CBr)CC1 (stereo unspecified)	5.45% (inactive)
O=C(O)/C(=C/c1c(C(=O)O)[nH]c2cc(Cl)cc(Cl)c12)c1ccccc1	-3.38% (inactive)
Cc1ccc(C(=O)Nc2ccc(S(=O)(=O)O)c3cc(S(=O)(=O)O)cc(S(=O)(=O)O)c23)cc1NC(=O)c1cccc(NC(=O)Nc2cccc(C(=O)Nc3cc(C(=O)Nc4ccc(S(=O)(=O)O)c5cc(S(=O)(=O)O)cc(S(=O)(=O)O)c45)ccc3C)c2)c1	-3.04% (inactive)
CN(C)CCCO[C@@H]1[C@H]2OC(C)(C)O[C@H]2O[C@@H]1C(O)CO (stereo partly specified)	0.355% (inactive)
COC(=O)C(C)(N)Cc1ccc(O)cc1 (stereo unspecified)	9.13% (inactive)
CCN(CC)CCCCCCCCOC(=O)c1cc(OC)c(OC)c(OC)c1	24.5% (inactive)
Cc1ccc(=O)n(-c2ccccc2)c1	4.35% (inactive)
C=CC[C@H](N)C(=O)O	4.13% (inactive)
